Reference: publication PMC12751014, “Non-Catalytic Inhibitors of the p38/MK2 Interface: Repurposing Approved Drugs to Target Neuroinflammation in Alzheimer’s Disease” (Journal of Medicinal Chemistry, 2025)
Screen size: about 1,900 compounds; about 50 (3%) showed an effect of 50% or more. The list comes from a sample in which strong results are over-represented; it also holds similar structures and randomly drawn compounds. *1 amine or outer side, *2 acyl side, *3 side chain or, on linkers, in order; H or OH if unused. Where a SMILES comes first, the peptide text is derived from it. Bridges are numbered along the chain shown (N, C = ends). [ ]: non-standard residue; d: D form. The star is where a group is joined. ξ: configuration not given here. pTerphenylCO(4''-OnC5H11) = CCCCCOc1ccc(-c2ccc(-c3ccc(C(=O)*)cc3)cc2)cc1; ξOrn(4,5-diOH) = O=C(C(CC(O)C(O)N[*:3])N[*:1])[*:2]; ξhTyr(βξ-OH,γξ-OH) = NC(C(=O)O)C(O)C(O)c1ccc(O)cc1; ξPro(3ξ-OH,4ξ-Me) = CC1CNC(C(=O)O)C1O; Hyp = O=C(O)[CH]1C[CH](O)CN1

biological target: p38/MK2 protein–protein interaction (VF-p38α / GST-MK2) (Homo sapiens, UniProt Q16539); experiment: primary screen, percent of control activity; higher = less effect of the substance; parameters: species or system HEK293T cell lysate transfected with VF-p38α and GST-MK2; unclear (methods say 'quintuplet replicates')
Sequence (Q16539 2-360 limits assumed): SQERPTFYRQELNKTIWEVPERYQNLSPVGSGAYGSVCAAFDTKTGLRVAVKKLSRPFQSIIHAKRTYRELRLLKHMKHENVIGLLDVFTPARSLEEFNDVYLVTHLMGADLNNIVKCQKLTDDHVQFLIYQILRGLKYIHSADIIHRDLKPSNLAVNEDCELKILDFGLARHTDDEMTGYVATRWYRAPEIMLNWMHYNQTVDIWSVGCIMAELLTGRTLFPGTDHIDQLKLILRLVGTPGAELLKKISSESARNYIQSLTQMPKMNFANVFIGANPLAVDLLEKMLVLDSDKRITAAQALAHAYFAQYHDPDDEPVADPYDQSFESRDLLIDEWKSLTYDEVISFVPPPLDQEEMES
Description: The TR-FRET assay was conducted in a 1536-well plate (Corning, catalog no. 3724) with HEK293T cell lysate transfected with VF-p38α and GST-MK2. Cell-lysate concentration was optimized with a titration experiment. Anti-Flag-Tb and anti-GST-d2 antibodies (Revvity, catalog no. 61FGBTLB) were used to couple p38α and MK2, respectively. A multiple-drop Combi dispenser (Thermo Scientific) combined reaction mixtures in quintuplet replicates. The TR-FRET signals were measured using a BMG Labtech PHERAstar FSX plate reader and normalized to the percent of DMSO control.

| Compound | Pct of control [%] |
| --- | --- |
| Cc1cc(NC(=O)Nc2ccc(N(C)C)cc2)c2cc(F)cc(F)c2n1 | 89.3 |
| CCc1oc2ccccc2c1C(=O)c1cc(Br)c(O)c(Br)c1 | 103 |
| CC(C)c1onc(-c2c(Cl)cccc2Cl)c1COc1ccc(C=Cc2cccc(C(=O)O)c2)c(Cl)c1 | 16.5 |
| Cc1nn(-c2ccccc2)c(C)c1C=NN1CCN(Cc2ccccc2)CC1 | 85.5 |
| Cc1c(CN2CCN(C(=O)C(C)O)CC2)sc2c(N3CCOCC3)nc(-c3cnc(N)nc3)nc12 (stereo not drawn) | 96.8 |
| N#CC(=Cc1ccc(O)c(O)c1)C(=O)NCc1ccccc1 | 95.3 |
| NC(=O)N1c2ccccc2C=Cc2ccccc21 | 93.5 |
| Nc1nccc(Oc2ccc(NC(=O)c3c[nH]cc(-c4ccc(F)cc4)c3=O)cc2F)c1Cl | 73.2 |
| Cc1cc(Nc2ccc(NC(=O)c3ccc(Nc4ccnc5ccccc45)cc3)cc2)nc(N)n1 | 17.7 |
| c1cc(-c2cnn3cc(-c4ccc(N5CCNCC5)cc4)cnc23)c2cccnc2c1 | 10.1 |
| C=C(c1ccc(C(=O)O)cc1)c1cc2c(cc1C)C(C)(C)CCC2(C)C | 25.7 |
| Cc1cccc(C(C)c2cnc[nH]2)c1C.Cl (stereo not drawn) [S3060] | 91.6 |
| CN(c1ncccc1CNc1nc(Nc2ccc3c(c2)CC(=O)N3)ncc1C(F)(F)F)S(C)(=O)=O | 106 |
| CN(C)CCCN1c2ccccc2Sc2ccc(Cl)cc21.Cl | 90.9 |
| NC(=O)Nc1cc(-c2cccc(F)c2)sc1C(=O)NC1CCCNC1 (stereo not drawn) | 74.3 |
| O=C1c2c(O)cccc2C(C2OC(CO)C(O)C(O)C2O)c2cc(CO)cc(O)c21 (stereo not drawn) | 92 |
| COC(=O)C1=C(C)NC(C)=C(C(=O)OC)C1c1ccccc1[N+](=O)[O-] | 87 |
| CS(=O)(=O)N1CCc2c(-c3cnc(N)nc3)nc(N3CCOCC3)nc21 | 81.8 |
| CCC(NC(C)C)C(O)c1ccc(O)c(O)c1.CS(=O)(=O)O (stereo not drawn) | 90 |
| CCCCCCCCc1ccc(CCC(N)(CO)CO)cc1.Cl | 203 |
| CC(NC(=O)C(C#N)=Cc1cccc(Br)n1)c1ccccc1 (stereo not drawn) | 24.1 |
| O=[N+]([O-])c1ccc2c(c1)S(=O)(=O)C=C2 | 58.2 |
| CS(=O)(=O)CCNCc1ccc(-c2ccc3ncnc(Nc4ccc(OCc5cccc(F)c5)c(Cl)c4)c3c2)o1 | 88.1 |
| CCOc1nc2cccc(C(=O)O)c2n1Cc1ccc(-c2ccccc2-c2nc(=O)o[nH]2)cc1 | 94.5 |

| Compound | Pct of control [%] |
| --- | --- |
| COc1ccc(-c2cnc3c(-c4cccc5ncccc45)cnn3c2)cc1 | 23.2 |
| O.O.O=c1c(O)c(-c2ccc(O)c(O)c2)oc2cc(O)cc(O)c12 | 73.1 |
| Cl.OC(CCN1CCCCC1)(c1ccccc1)C1CC2C=CC1C2 (stereo not drawn) | 117 |
| O=C(O)CC1CC(c2ccccc2)=NO1 (stereo not drawn) | 86.5 |
| O=C1O[C@H]([C@@H](O)CO)C(O)=C1O | 100 |
| C[C@@H]1C/C=C/C=C/C=C/C=C/[C@H](O[C@@H]2O[C@H](C)[C@@H](O)[C@H](N)[C@@H]2O)C[C@@H]2O[C@](O)(C[C@@H](O)C[C@H]3O[C@@H]3/C=C/C(=O)O1)C[C@H](O)[C@H]2C(=O)O | 97.8 |
| COc1ccc(C2=NC(c3ccc(Cl)cc3)C(c3ccc(Cl)cc3)N2C(=O)N2CCNC(=O)C2)c(OC(C)C)c1 (stereo not drawn) [S8065] | 100 |
| CC[C@@H]([C@H](C)O)n1ncn(-c2ccc(N3CCN(c4ccc(OC[C@@H]5CO[C@@](Cn6cncn6)(c6ccc(F)cc6F)C5)cc4)CC3)cc2)c1=O | 97 |
| Cc1cc(NC(=O)c2cccc(NC(=O)C=CCN(C)C)c2)ccc1Nc1nccc(-c2cccnc2)n1 | 80.7 |
| c1ccc(Cn2c(-c3ccc(OCC(C4CCNCC4)n4c(-c5ccccc5)nc5ccccc54)cc3)nc3ccccc32)cc1 (stereo not drawn) | 21.2 |
| CN(c1ncccc1CNc1nc(Nc2ccc3c(c2)CC(=O)N3)ncc1C(F)(F)F)S(C)(=O)=O.Cl | 76.7 |
| CC(=O)Oc1cc2c(s1)CCN(C(C(=O)C1CC1)c1ccccc1F)C2 (stereo not drawn) | 87.9 |
| Cl.NC1CC1c1ccccc1 (stereo not drawn) | 91.7 |
| CCCNC(C)C(=O)Nc1ccccc1C (stereo not drawn) | 96.3 |
| COC1C=CC=C(C)C(=O)NC2=CC(=O)C(NCCN(C)C)=C(CC(C)CC(OC)C(O)C(C)C=C(C)C1OC(N)=O)C2=O.Cl (stereo not drawn) | 96.9 |
| CCCCCOc1ccc(-c2ccc(-c3ccc(C(=O)NC4CC(O)C(O)NC(=O)C5C(O)C(C)CN5C(=O)C(C(C)O)NC(=O)C(C(O)C(O)c5ccc(O)cc5)NC(=O)C5CC(O)CN5C(=O)C(C(C)O)NC4=O)cc3)cc2)cc1 (stereo not drawn) ({pTerphenylCO(4''-OnC5H11)}-[ξOrn(4,5-diOH)]T[Hyp][ξhTyr(βξ-OH,γξ-OH)]T[ξPro(3ξ-OH,4ξ-Me)]; lactam 1-C; configuration not given here) | 11.4 |
| Cc1ccc(Cl)cc1N(CC(=O)Nc1c(F)cccc1F)S(C)(=O)=O | 91.8 |
| Nc1ccccc1NC(=O)c1ccc(CNC(=O)OCc2cccnc2)cc1 | 96.2 |
| COc1c(C)c(C(=O)c2ccc(N)c(C(=O)[O-])c2)n2ccccc12.[Na+] | 94 |
| CN(CC(=O)N(Cc1ccc(C2CCCCC2)cc1)c1ccc(C(=O)O)cc1)S(=O)(=O)c1c(F)c(F)c(F)c(F)c1F | 24.1 |
| Nc1cccc(-c2cc3c(Oc4cccc(O)c4)ncnc3[nH]2)c1 | 90.3 |
| O=c1[nH]c2ccccc2n1CCCN1CCC(n2c(=O)[nH]c3cc(Cl)ccc32)CC1 | 91.8 |
| CN1C(C(=O)Nc2ccccn2)=C(O)c2sc(Cl)cc2S1(=O)=O | 94.2 |
| Cc1cnc(NC(=O)Nc2cc(Br)c(C)cc2OCC2CNCCO2)cn1 (stereo not drawn) | 73.3 |
